Assay outcomes from PubChem BioAssay.
Gli-Sufu block: antagonists of Gli-Sufu signaling; Sufu-KO-LIGHT fibroblasts, Gli luciferase reporter luminescence; inhibition, % at 5 µM; 0.74% of 340,000 active; AID 588413;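 active means inhibition above about 55%, limit read from the data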;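 further: 0% = DMSO-treated cells and 100% = wells with medium but no cells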
697 NFkB inh: lowers PMA/ionomycin-induced NF-kB signal in 697 B cells | 697 B-cell NF-kB luciferase reporter, 16 h | inhibition, % at 4 µM | 0.33% of 330,000 active | AID 435022; in the data active means inhibition above about 35%
Jurkat NFkB inh: lowers PMA/ionomycin-induced NF-kB signal in Jurkat cells | PMA/ionomycin-induced NF-kB luciferase reporter, luminescence | inhibition, % at 4 µM | 0.53% of 330,000 active; in the data active means inhibition above about 50%
KLF5 inhibitor: kruppel-like factor 5 inhibition; DLD-1 KLF5 promoter-luciferase reporter, luminescence; inhibition, % at 5 µM; 0.23% of 290,000 active; AID 1700;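 active means inhibition above a per-plate limit of that plate's mean compound inhibition plus 3 SD, cut at about 60% in these data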;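 further: 0% = DMSO wells and 100% = LY294002 at 200 µM; higher means less KLF5 promoter-driven luciferase light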
Mdm2 MdmX PPI: disrupts the human Mdm2-MdmX interaction. O15151+Q00987. SaOS-2 split-luciferase Mdm2/MdmX complementation, luminescence. inhibition, % at 8 µM. 3% of 330,000 active. AID 485346;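 active means inhibition of at least 50% at 8 µM in the primary screen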
aSyn UTR inh: MLPCN primary screen, SNCA 5' untranslated region. alpha-synuclein 5'UTR reporter, inhibitor activity. inhibition, % (tested at 7.5 µM). 0.82% of 300,000 active. AID 1813; in the data active means inhibition above about 60%;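 further: H4 neuroglioblastoma cells stably carrying SNCA 5'UTR luciferase fusion; 0% = DMSO wells and 100% = positive control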
Mdm2 MdmX conf: confirmation of human Mdm2/MdmX interaction inhibitors; shares compounds with Mdm2 MdmX PPI; Mdm2-MdmX binding, luminescent assay; inhibition, % at 8 µM; 55% of 10,000 active; AID 489028; in the data active means inhibition above about 40%
FLuc counter: counter-screen for Mdm2/MdmX inhibitors: full-length luciferase | inhibition, % at 8 µM | SaOS-2 full-length luciferase counterscreen, luminescence | shares compounds with Mdm2 MdmX PPI | AID 504607 | 77% of 6,200 active;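 active means mean inhibition at 8 µM reaching about 37%, which flags the compound as non-specific, limit read from the data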;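 further: p53-null SaOS-2 cells with luciferase driven by a doxycycline-inducible promoter; compound on cells about two nights before reading with doxycycline added after day one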
* hit, by the source's call; i = inactive; ? = inconclusive; . = not tested or not shown. This is a sample that favours compounds with a hit; in the whole collection about 4.1% have one here.

SMILES	Gli-Sufu block	697 NFkB inh	Jurkat NFkB inh	KLF5 inhibitor	Mdm2 MdmX PPI	aSyn UTR inh	Mdm2 MdmX conf	FLuc counter
Nc1nc(Nc2ccccc2)sc1C(=O)c1ccccc1	1	-156	-3	-111	62*	-121	4	.
O=C(NC1CCCCC1)c1cc(F)cc2c1OCOC2	13	-6	11	18	32	8	.	.
Cn1nc(C(F)(F)F)c(/C=N/OC(=O)c2ccccc2)c1Sc1ccc(Cl)cc1	-15	2	0	1	51*	37	6	.
Cn1c(CCNC(=O)c2ccco2)nc2cc(NC(=O)c3ccco3)ccc21	-30	-44	-25	-52	0	-144	.	.
COc1cc(/C=N/NC(=S)NC2CC3CC2C2C=CCC32)ccc1O (stereo not given)	-15	-117	-7	-73	63*	-116	32	.
CCC(C)c1ccccc1N1CC(C(=O)N(C)CC(=O)Nc2cccc(F)c2)CC1=O (stereo not given)	-9	17	6	.	3	1	.	.
O=C(C1=C(O)C(=O)N(c2ccccc2)C1c1ccc([N+](=O)[O-])cc1)c1cccs1 (stereo not given)	3	-1	-20	-16	9	-16	.	.
Cc1nc2ccc([N+](=O)[O-])cc2c(=O)n1Cc1ccc([N+](=O)[O-])cc1	9	28	8	-47	20	17	.	.
CN(C)CCNc1ncnc2c1sc1nc(N3CCOCC3)c3c(c12)CC(C)(C)SC3	-5	5	-5	-29	70*	72*	45*	75*
COc1ccccc1C(C)NCC(=O)NC(=O)NCc1ccco1 (stereo not given)	4	8	13	.	12	11	.	.
O=C(CN1CCCCCC1)Nc1cc(C(F)(F)F)ccc1Cl	1	11	-12	-34	-10	-7	.	.
COCCn1cc(C(=O)N2CCN(C)CC2)c2c3ccccc3n(C)c2c1=O	10	2	3	20	-3	-5	.	.
Cc1cccc(CN2CCC(Oc3ccc(C(=O)N4CCCC4)cc3)CC2)n1	8	5	-1	-24	4	3	.	.
O=C(N/N=C\c1ccc([N+](=O)[O-])s1)c1cncc(Br)c1	23	22	8	-19	58*	77*	44*	45*
N#CC1=C(N)C(C#N)(C#N)C(c2cccnc2)C2CC(c3ccccc3)CC=C12 (stereo not given)	3	-26	0	-3	62*	10	61*	23
C=CCc1cc(/C=C2/NC(=S)NC2=O)cc(OC)c1O	-18	16	-11	-2	55*	?	20	.
COc1ccccc1[C@]1(C)ON(c2ccccc2C(F)(F)F)C1=O	39	28	8	.	92*	.	77*	37*
CCOc1cc(/C=N/Nc2cc(C)nc(-n3nc(C)cc3C)n2)ccc1O	21	-28	32	4	73*	68*	40	23
Cc1ccc(/C=C/c2onc(C)c2S(=O)(=O)N2CCC(C(=O)N3CCCCC3)CC2)cc1	1	14	18	-6	44	19	.	.
Cc1cc(C(=O)N/N=C/c2cccc(OC(=O)c3cccc(Br)c3)c2)n[nH]1	-12	7	-9	-31	-47	.	.	.
Cc1ccc(-c2nc(NC(=O)c3nn(C)cc3[N+](=O)[O-])sc2C)cc1C	-10	-37	24	38	81*	18	100*	51*
C=CCC[C@@H](Cc1ccc(F)cc1)C(=O)OC[C@@H](Cc1c[nH]c2ccccc12)NC(=O)[C@@H](CC=C)CC(=O)NCCO	-4	-4	-1	.	35	.	.	.
Cc1nn(Cc2c(Cl)cccc2Cl)c(C)c1NC(=O)c1sc2ccccc2c1Cl	-7	5	1	-4	53*	-43	14	.
O=C(Nc1ccccc1O)c1ccc(NS(=O)(=O)c2cccc3cccnc23)cc1	33	-246	19	-39	77*	i	24	.
COc1ccc(N2CCN(CCNC(=O)c3ccc4c(c3)[nH]c(=S)n3c5ccccc5nc43)CC2)cc1	11	28	9	-17	87*	-1	76*	55*
SMILES	Gli-Sufu block	697 NFkB inh	Jurkat NFkB inh	KLF5 inhibitor	Mdm2 MdmX PPI	aSyn UTR inh	Mdm2 MdmX conf	FLuc counter
COc1ccc(C[C@H]2CN3C(=NC[C@@H]3Cc3ccccc3)N2CCNC(=O)c2ccc(C)c(Br)c2)cc1	30	15	10	-4	100*	7	42*	57*
COc1ccc(OC)c(C(C[N+](=O)[O-])c2c(C)cc3ccccn23)c1 (stereo not given)	-1	-9	17	-18	68*	1	49*	11
CCOC(=O)c1cocc1C(=O)O	19	.	.	.	.	.	.	.
Oc1c(Cl)cc(Cl)cc1C=Nc1ccc(Br)cc1	-94	-12	-11	-13	92*	-14	52*	60*
COc1cc(C(=O)Nc2ccc(S(=O)(=O)Nc3nccc(C)n3)cc2)c([N+](=O)[O-])cc1OC	3	5	-9	-15	11	3	.	.
CC(=O)c1c(C)[nH]c(C(=O)Nc2nc(-c3ccc(-c4ccccc4)cc3)cs2)c1C	-2	-4	-11	3	87*	-35	44*	100*
Cc1nn(CC(=O)Nc2ccc3c(c2)oc2ccccc23)c(=O)c2ccccc12	2	24	-5	-30	77*	12	14	.
Cc1noc(C)c1CSc1nc2ccccc2c(=O)n1-c1ccc(F)cc1F	10	-8	49	-3	66*	-5	53*	58*
Cc1ccc(C(=O)/C=C/Nc2ccccn2)cc1	-19	-169	9	15	55*	75*	38	.
O=C(c1ccc(Cl)c(S(=O)(=O)N2CCOCC2)c1)N1CCCCCC1	25	4	1	16	-3	-1	.	.
CCC1CCCCN1CCCNC(=O)c1cn(CC)c2ccc(S(=O)(=O)N3CCc4ccccc4C3)cc2c1=O (stereo not given)	33	5	13	-28	90*	15	50*	55*
Cc1ccc(S(=O)(=O)NCC(=O)NCCc2c[nH]c3ccccc23)cc1C	15	2	14	-23	5	24	.	.
C=CCC1NS(=O)(=O)OC(CCc2ccccc2)C1O (stereo not given)	-7	-22	-7	-12	-5	-6	.	.
COc1ccc(C2CC(=O)N(CC(=O)NCC3CCCO3)c3ccccc3S2)cc1OC (stereo not given)	-7	15	5	-31	5	11	.	.
O=C(N/N=C/c1ccc(O)cc1)c1cccc(C(F)(F)F)c1	6	-9	2	-34	-15	8	.	.
O=C(COC(=O)Cn1nnc2ccccc21)Nc1ccccc1Br	3	3	11	-26	-13	-6	.	.
O=C(N/N=C/c1cc([N+](=O)[O-])ccc1O)Nc1ccccc1	3	10	-6	-15	-8	-17	.	.
